US20150152398, “Endoribonuclease and Methods of Use Thereof” (The Regents of the University of California, published 2015)

Molecular target: T1, TtCas6A (TTHA0078, Cas6) (Thermus thermophilus HB8)
T1 chain: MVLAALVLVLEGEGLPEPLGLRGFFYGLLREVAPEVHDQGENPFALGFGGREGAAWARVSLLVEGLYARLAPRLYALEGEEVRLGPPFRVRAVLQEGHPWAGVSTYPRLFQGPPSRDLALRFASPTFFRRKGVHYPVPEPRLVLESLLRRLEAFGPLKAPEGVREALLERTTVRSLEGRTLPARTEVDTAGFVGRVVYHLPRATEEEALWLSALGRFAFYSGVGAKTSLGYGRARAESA
Test: EMSA; closing base pair; Kd in FIG. 24C only
Settings: chain copies: 2 stated (dimer in solution); hairpin; ssRNA; [20,25]
From the text: FIG. 22 illustrates that TtCas6A and TtCas6B both cleave repeats R1 and R3 and retain their cleaved products. (A) Sequences and predicted secondary structures of T. thermophilus CRISPR repeats. Sites of cleavage are indicated with blue arrows. TtCas6e (TTHB192) cleaves repeat R2, while TtCas6A (TTHA0078) and TtCas6B (TTHB231) both cleave repeats R1 and R3. (B) Cleavage product binding affinities of TtCas6A and TtCas6B enzymes. Maltose binding protein (MBP)-fused TtCas6A or TtCas6B were bound to in 5′-radiolabelled, vitro transcribed R1 and R3 RNAs. Bound and unbound fractions were resolved by electrophoresis on a native polyacrylamide gel and visualized by phosphorimaging. The data for these and all subsequent binding assays were fit with standard binding isotherms (solid line). […] RNA cleavage was monitored using denaturing polyacrylamide gel electrophoresis. […]
To test the importance of the stem sequence for substrate RNA recognition by TtCas6A, a series of EMSAs was performed using R1 repeat-derived RNAs that carried single base pair substitutions (C-G→A-U). […] This is consistent with the observation that the lower three C-G base pairs are specifically read out by Arg129. The binding defect observed upon mutation of the closing (uppermost) base pair could be due to loss of stability of the stem-loop structure, which is determined by the closing base-pair (Serra et al, 1993). […]
In the case of GUUGCAAGGGAUUGAGCCCAGUAAUGGGAU, the binding signal is reported as ~5 fold lower affinity than wild-type RNA.
